From PubChem BioAssay (NCATS) come the findings set out here.

Unmarked numbers belong to inactive results. How the calls were made is not given here. A value given as a limit tells only on which side of the number the result lay.
Potency means the concentration at half of the fitted maximal effect.

The test deals with HIV-1 nucleocapsid protein NCp7 (binding to TG oligonucleotide). Put plainly: HIV Nucleocapsid (AID 346).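 Further: potency is for inhibitors that block NC binding and lower polarization.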 Conditions: HIV-1 NC / fluorescein-TGTGTGTG probe, fluorescence polarization. In a few lines:
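Fluorescence polarization binding of 100 nM HIV-1 NC to 10 nM fluorescein-labelled TG4xF oligonucleotide. Buffer was Hepes pH 7.5 with 250mM NaCl, 1uM ZnCl2, TCEP and 2-mercaptoethanol. Compounds were incubated 1 hr at room temperature before the read.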
For orientation: Fluorescence polarisation rises when a labelled molecule tumbles more slowly, as on binding a larger partner.
`O=C(c1cccc(F)c1)N1CCC[C@@]2(CCN(c3ccccn3)C2)C1`: the Potency was over 20 µM. As to `O=c1c(-c2cccs2)nc2cnc(N3CCNCC3)nc2n1-c1ccccc1`, the Potency was 12.2 µM. To `CC(C)CN1CCC2(CC1)CCN(C(=O)c1csnn1)CC2` belongs over 20 µM; to `COc1ccc(-c2nc3cnc(N4CCOCC4)nc3n(CCC#N)c2=O)cc1`, over 20 µM.

As to `CCNc1ncc2nc(-c3cc(F)cc(F)c3)c(=O)n(Cc3ccc(F)cc3)c2n1`, the Potency was over 4 µM. The value for `COc1ccccc1CN1CCCC2(CCN(C(=O)c3cccn3C)CC2)C1` was over 20 µM; that for `c1nc(NCCN2CCOCC2)c2cc(-c3ccc4c(c3)OCO4)ccc2n1` was over 20 µM; that for `COc1ncc2nc(-c3cccs3)c(=O)n(CCC#N)c2n1` was over 20 µM. As to `COc1ccc2[nH]cc(CCNc3ccnc(-c4cccnc4)n3)c2c1`, the Potency is over 20 µM. To `COc1ccccc1CN1CC[C@@]2(CCCN(C(=O)c3cccn3C)C2)C1` belongs over 20 µM; to `O=C(c1cc(C(F)(F)F)cc(C(F)(F)F)c1)N1CCC[C@@]2(CCN(c3ccncc3)C2)C1`, over 20 µM.

For `COCC(=O)N1CCC2(CC1)CN(c1ccncc1)C2`, the Potency is over 20 µM.

As to `c1ccc(CNc2ncnc3ccc(-c4ccoc4)cc23)cc1`, the Potency was over 20 µM. The value for `COc1ccccc1-c1ccc2ncnc(NCc3cnc(C)cn3)c2c1` was over 20 µM.

Regarding `COc1ccc(Oc2ncc3nc(-c4cccc(C#N)c4)c(=O)n(Cc4cccc(OC)c4)c3n2)cc1`, the Potency is over 20 µM. The value for `O=c1c(-c2ccccc2)nc2cncnc2n1-c1ccccc1` was over 20 µM. With `COCC(=O)N1CCC2(CC1)CCN(c1ncccn1)CC2`, the Potency was over 20 µM. As to `COc1ccc(CNc2ncncc2-c2cccc(C#N)c2)c(OC)c1`, the Potency is over 20 µM. The value for `COc1ncc2ncc(=O)n(Cc3ccc(F)cc3)c2n1` was over 20 µM. The value for `COc1cccc(-c2nc(NC3CC3)c3ccccc3n2)c1` was over 20 µM. With `Cc1cnc(CNc2nc(-c3cccnc3)nc3ccccc23)cn1`, the Potency was over 20 µM. The value for `O=c1c(-c2ccc(Cl)cc2)nc2cncnc2n1Cc1ccccc1Cl` was over 20 µM; that for `N#CCCn1c(=O)c(-c2ccc(F)cc2)nc2cnc(OCc3ccccc3)nc21` was over 20 µM; that for `CS(=O)(=O)Nc1cccc(-c2nc(NCc3cccs3)c3ccccc3n2)c1` was over 20 µM. Consider `COc1ncc2nc(C)c(=O)n(C[C@H]3CCCO3)c2n1`, for which the Potency is over 20 µM. Regarding `CN(Cc1ccco1)c1nc(-c2cccnc2)nc2ccccc12`, the Potency was over 20 µM. The value for `CNc1ncncc1-c1c(C)noc1C` was over 20 µM; that for `COc1cccc(Nc2ncc3nc(-c4ccccc4)c(=O)n(C)c3n2)c1` was over 20 µM; that for `O=C(c1ccco1)N1CCC2(CCCN(Cc3ccccc3)C2)CC1` was over 20 µM.

As for `CN(C)C(=O)c1ccc(-c2nc(N(C)C)c3ccccc3n2)cc1`, the Potency is over 20 µM. `Cc1noc(C)c1-c1nccc(N(C)Cc2ccco2)n1`: the Potency is over 20 µM. Regarding `N#CCCn1c(=O)c(-c2ccc(Cl)cc2)nc2cnc(Nc3ccccc3)nc21`, the Potency is over 20 µM. The value for `Cn1cccc1C(=O)N1CCC2(CC1)CCN(c1ccccc1)CC2` was over 20 µM.

For the compound `COc1ccc(-n2c(=O)c(C)nc3cnc(N4CCNCC4)nc32)cc1`, the Potency was over 20 µM. To `CN(C)c1ccc(-c2cncnc2NCc2cccnc2)cc1` belongs over 20 µM; to `CNc1cc(-c2ccccc2CN(C)C)ncn1`, over 20 µM. To `COCCNc1nc(-c2ccccc2CN(C)C)nc2ccccc12` belongs over 20 µM; to `Cc1cnc(CNc2ncnc3ccc(-c4ccc(C(=O)N(C)C)cc4)cc23)cn1`, over 20 µM. To `c1cn(-c2cc(-c3ccc4c(c3)OCO4)ncn2)cn1` belongs over 20 µM; to `N#Cc1cccc(NC(=O)N2CC[C@@]3(CCCN(C(=O)c4cnccn4)C3)C2)c1`, over 20 µM.
